Assay results reported in PubChem BioAssay.
The source made the active and inactive calls. No rule for the calls is given here.

target: L-lactate dehydrogenase (Plasmodium falciparum (isolate CDC / Honduras)) (UniProt Q27743); test: PfLDH activity inhibition – cell lysate, 3D7 strain, counter-screen for P. falciparum growth inhibition project (AID 2304);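 also: 0% = vehicle and 100% = reference inhibitor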; conditions: P. falciparum 3D7 crude extract, LDH APAD/NBT absorbance; at 2 µM; stronger effect = higher value
Sequence (Q27743 whole entry, looked up): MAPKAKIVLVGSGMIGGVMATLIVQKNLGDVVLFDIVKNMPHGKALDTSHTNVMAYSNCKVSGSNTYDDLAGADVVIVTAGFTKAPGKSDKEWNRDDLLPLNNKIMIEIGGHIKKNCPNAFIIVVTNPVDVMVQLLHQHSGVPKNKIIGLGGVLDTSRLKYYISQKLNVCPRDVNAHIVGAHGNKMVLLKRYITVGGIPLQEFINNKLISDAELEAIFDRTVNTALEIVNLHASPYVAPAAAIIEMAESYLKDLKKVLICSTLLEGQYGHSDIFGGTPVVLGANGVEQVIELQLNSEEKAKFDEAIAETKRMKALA

| SMILES | inhibition |
| --- | --- |
| Cn1c2c(c3ccccc31)CN(CCC1(c3ccc(Cl)c(Cl)c3)CN(C(=O)Cc3ccccc3)CCO1)CC2 (centres undefined) | 0% (inactive) |
| O=C(NCc1ccc(F)cc1)Nc1ccc(-c2cccc(-c3nc4ccc(F)cc4[nH]3)c2)cc1 | -1% (inactive) |
| COc1ccc(/C=C/C(=O)N2CCc3cc4nccc(N5CCN6CCC[C@H]6C5)c4cc32)cc1 | -9% (inactive) |
| CS(=O)(=O)Nc1cccc(-c2cnc3[nH]cc(-c4cc(N)cc(C(=O)O)c4)c3c2)c1 | 0% (inactive) |
| CCN(CC)CCN(Cc1ccc(-c2ccc(C(F)(F)F)cc2)cc1)C(=O)Cn1c(CCc2ccc(F)c(F)c2F)nc(=O)c2cccnc21 | -3% (inactive) |
| Cc1cc(N2CCOCC2)nc2ccc(NC(=O)c3ccc(Cl)c([N+](=O)[O-])c3)cc12 | 3% (inactive) |
| CCOc1cccc(C(=O)Nc2ccc(-c3nc4ccccc4[nH]3)cc2)c1 | -1% (inactive) |
| O=C(NCCCCN1CCC(c2ccc([N+](=O)[O-])cc2)CC1)c1ccc(NC(=O)c2ccc(Cl)cc2)cc1 | 2% (inactive) |
| O=C(Nc1cccc(-c2ccc(CN3CCNCC3)cc2)c1)c1cccc(Cl)c1 | -4% (inactive) |
| Cc1cc(N(C)C)nc(Nc2ccc(NC(=O)C(C)Oc3ccccc3)cc2)n1 (centres undefined) | -1% (inactive) |
| CCN(CC)CCN(Cc1ccc(-c2ccc(C(F)(F)F)cc2)cc1)C(=O)Cn1c(CCc2ccc(F)cc2)nc(=O)c2sccc21 | -3% (inactive) |
| Cc1ncc([N+](=O)[O-])n1CCOC(=O)NC(NCC1COc2ccccc2O1)C(Cl)(Cl)Cl (centres undefined) | -4% (inactive) |
| COC(=O)c1ccc(CN2CCC(N(Cc3cccc(Oc4ccccc4)c3)S(=O)(=O)c3ccc(NC(C)=O)cc3)CC2)cc1 | -6% (inactive) |
| COc1ccc(CN2CCC(N3CC(c4ccccc4)(c4ccccc4)OCC3=O)C2)c(O)c1 (centres undefined) | 3% (inactive) |
| CC(C)Oc1ccc(C=CC(=O)Nc2noc3ccccc23)cc1 | 4% (inactive) |
| N#Cc1ccc(Cn2ccc3c4c(N)nc(N)nc4ccc32)cc1 | 0% (inactive) |
| CC(=O)c1cccc(Nc2nc3c(C#N)c(OCc4cc(Cl)cc(Cl)c4)ccc3[nH]2)c1 | 0% (inactive) |
| CCN(CC)CCCN(Cc1ccc(-c2ccc(C(F)(F)F)cc2)cc1)C(=O)Cn1c(SCc2cccc(F)c2F)cc(=O)c2ccccc21 | 7% (inactive) |
| Cc1[nH]c(C)c(-c2ccc(OCCOc3ccc(C(F)(F)F)cn3)cc2)c(=O)c1Br | 3% (inactive) |
| CC(C)CCOc1ccc(NC(=O)c2cccs2)cc1 | -3% (inactive) |

| SMILES | inhibition |
| --- | --- |
| CCN1CCN(c2ccc(Nc3ccnc4ccc(Br)cc34)cc2)CC1 | 2% (inactive) |
| CC1(C)N=C(NC(=O)Nc2ccc([N+](=O)[O-])cc2)N=C(N)N1OCc1cccc2ccccc12 | -3% (inactive) |
| CC(O)C1CCCCN1C(=O)c1cccc(-c2cccc(-c3nc4ccc(F)cc4[nH]3)c2)c1 (centres undefined) | -2% (inactive) |
| COc1cccc(-c2cccc(-c3ccc(NC(=O)c4ccc([N+](=O)[O-])o4)cc3)n2)c1 | 6% (inactive) |
| N#Cc1ccc2c(c1)CN(C1CCC(NC(=O)c3cc(-c4ccc(Cl)cc4)cs3)CC1)CCC2 (centres undefined) | 0% (inactive) |
| CCOc1ccc2nc3cc(NC(=O)c4ccco4)ccc3c(N)c2c1 | -1% (inactive) |
| COc1ccc2ncc(F)c([C@@H](O)CN3CCC(NCc4cc5c(cn4)OCS5)CC3)c2c1 | -2% (inactive) |
| FC(F)(F)c1ccc2nccc(NCc3ccccc3)c2c1 | -9% (inactive) |
| COc1ccc(CN2CCCN(Cc3cccc(C(=O)Nc4ccc(C(C)(C)C)cc4)c3)CC2)cc1 | 2% (inactive) |
| CCc1ccc(C(=O)NC(=O)c2ccccc2O)cc1 | 1% (inactive) |
| COc1ccc(N2CCN(CCCNC(=O)c3ccc(NC(=O)c4cc(Cl)cc(Cl)c4)cc3)CC2)c(OC)c1 | -4% (inactive) |
| CCCC(=O)Nc1ccc(OCCCN(Cc2ccccc2F)c2ccc(C#N)c(C(F)(F)F)c2)cc1 | 1% (inactive) |
| CN(C)c1ccc(C2c3nc[nH]c3CCN2C(=O)Nc2cccc([N+](=O)[O-])c2)cc1 (centres undefined) | 1% (inactive) |
| COc1cccc(NC(=O)Nc2ccc(Nc3nc(C)cc(N(C)C)n3)cc2)c1 | 5% (inactive) |
| CCn1ncc2c(N3CCCC3=O)cc(C(=O)N[C@@H](Cc3ccccc3)[C@H](O)CNC(C)(C)c3cccc(C(F)(F)F)c3)cc21 | 3% (inactive) |
| Fc1cccc(COc2ccc(-n3ccc4c(NCCCn5ccnc5)ncnc43)cc2Cl)n1 | -2% (inactive) |
| N#Cc1cccc(C(=O)NC2CCN(CCCCCNC(=O)/C=C/c3ccc(Cl)c(Cl)c3)CC2)c1 | -9% (inactive) |
| Cc1[nH]c(C)c(-c2ccc(C(=O)c3ccc(Cl)cc3)cc2)c(=O)c1Cl | 4% (inactive) |
| Fc1ccc(-c2nc(NCc3cccc(C(F)(F)F)c3)nn2-c2cccc(C(F)(F)F)c2)cc1C(F)(F)F | -5% (inactive) |
